APP 5'UTR act = activates APP 5'UTR luciferase reporter | 190,000 compounds, 1% hits | SH-SY5Y APP 5'UTR luciferase reporter, luminescence; zero percent = DMSO vehicle wells | activation, % at 2 µM;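 active = activation above a set limit, based on mean plus 3 SD of controls, cut at about 140% in these data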
NF-kB neuron act = compounds increasing NF-kB expression in human neuronal cells; 190,000 compounds, 1.6% hits; NF-kB reporter expression; active compounds read high; fold change at 12.5 µM; in the data active = fold change above about 3.3
hcDAF-12 act = H. contortus DAF-12 activation, primary screen. AID 652067. activation, % at 6.8 µM. 370,000 compounds, 1.4% hits. HEK293 hcDAF-12 lit1-tk-luc reporter, luminescence; 0% DMSO, 100% Δ7-dafachronic acid;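 active = activation above the mean of all tested compounds plus 3 SD, cut at about 5.5% in these data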;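 note: 100% = response to 3 µM Δ7-dafachronic acid high control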
hgDAF12 agonist = activates the H. glycines DAF-12 receptor ligand-binding domain. HEK293 GAL4-hgDAF12 UAS-luciferase reporter, agonist luminescence; normalized to butyrate control. activation, % at 6.8 µM. 370,000 compounds, 1.8% hits;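 active = activation above a cutoff set at the mean of all screened compounds plus 3 SD, cut at about 10% in these data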;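 note: 0% = DMSO wells and 100% = sodium butyrate wells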
ssDAF-12 act = activates DAF-12 receptor from parasite S. stercoralis. 370,000 compounds, 1% hits. activation, % at 6.8 µM. HEK293 ssDAF-12/GRIP1 lit1-tk-luc reporter, luminescence; % of 3 µM dafachronic acid response;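 active = activation above the mean over all tested compounds plus 3 SD, cut at about 0.9% in these data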;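 note: 0% = DMSO-only wells and 100% = 3 µM delta7-dafachronic acid wells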
LXRb hcDAF ctr = counter-screen for hcDAF-12 agonists: agonists of human LXR-beta. shares compounds with hcDAF-12 act. HEK293 Gal4-LXR tk-luc reporter, luminescence, 24 h; normalized: DMSO 0%, positive control 100%. activation, % at 6.8 µM. 3,400 tested, under 10 active;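 active = mean percent activation of the reporter above a cutoff set as the average over tested compounds plus their standard deviation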
Target sequence (P55055 whole entry, looked up, the tested form may be a part): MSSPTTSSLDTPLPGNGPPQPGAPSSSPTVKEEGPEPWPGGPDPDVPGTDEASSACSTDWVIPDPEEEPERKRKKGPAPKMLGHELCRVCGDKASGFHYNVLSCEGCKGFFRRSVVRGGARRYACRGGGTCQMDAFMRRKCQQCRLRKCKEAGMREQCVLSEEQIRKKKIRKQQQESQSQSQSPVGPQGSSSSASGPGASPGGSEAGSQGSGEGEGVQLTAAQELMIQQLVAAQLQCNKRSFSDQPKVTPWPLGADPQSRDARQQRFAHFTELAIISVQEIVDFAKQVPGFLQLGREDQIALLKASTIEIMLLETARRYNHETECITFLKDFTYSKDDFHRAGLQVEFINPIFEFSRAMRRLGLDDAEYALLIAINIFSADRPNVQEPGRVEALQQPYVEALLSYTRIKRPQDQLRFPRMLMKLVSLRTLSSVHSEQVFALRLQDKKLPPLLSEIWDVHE
hcDAF12 ag = confirmation of H. contortus DAF-12 agonists | AID 743032 | 3,400 compounds, 61% hits | shares compounds with hcDAF-12 act | HEK293 hcDAF-12 lit1-tk-luc reporter, luminescence; % of Δ7-dafachronic acid response | activation, % at 6.8 µM;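 active = mean activation across triplicate tests above the threshold derived from the earlier primary screen, cut at about 5.5% in these data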;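 note: 0% = DMSO only wells and 100% = 3 µM Δ7-dafachronic acid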
Starred values were filed as active, the others as inactive. This is a sample that favours compounds with a hit; in the whole collection about 3.4% have one here.

Screening O=C1N=c2ccc(Br)cc2=C1c1sc(=S)n(NS(=O)(=O)c2ccccc2)c1O returned APP 5'UTR act -5, NF-kB neuron act 1.2, hcDAF-12 act 6.6*, hgDAF12 agonist 1, ssDAF-12 act 0, LXRb hcDAF ctr 0 and hcDAF12 ag 3.
COc1ccc(NC(=O)c2ccccc2SC)c(OC)c1 was read as APP 5'UTR act 2, NF-kB neuron act 1.1, hcDAF-12 act -2, hgDAF12 agonist -1 and ssDAF-12 act -2.
`Fc1ccc(-c2nnc(-c3ccc4ccccc4c3)o2)cc1` gave hcDAF-12 act 8.0*, hgDAF12 agonist 20*, ssDAF-12 act 2.1*, LXRb hcDAF ctr 2 and hcDAF12 ag 12*.
Cc1cc(O)ccc1N/C=C(\C#N)c1nc2ccccc2o1 was read as APP 5'UTR act 11, NF-kB neuron act 1.5, hcDAF-12 act 8.8*, hgDAF12 agonist 0, ssDAF-12 act 0, LXRb hcDAF ctr 0 and hcDAF12 ag 3.
COc1ccc(C2C(C#N)=C(C)NC(C)=C2C#N)c(OC)c1 was read as APP 5'UTR act -4, hcDAF-12 act 0, hgDAF12 agonist 1 and ssDAF-12 act -2.
`COc1ccc(-n2ncc(N(C)n3cccc3)c(Cl)c2=O)cc1` gave APP 5'UTR act 133, NF-kB neuron act 3.7*, hcDAF-12 act 6.8*, hgDAF12 agonist 12*, ssDAF-12 act 0, LXRb hcDAF ctr 1 and hcDAF12 ag 4.
For Cc1ccccc1-c1nc(-c2ccc(Br)o2)no1 the results were hcDAF-12 act 17*, hgDAF12 agonist 10, ssDAF-12 act 2.3*, LXRb hcDAF ctr 1 and hcDAF12 ag 12*.
C[C@H]1[C@@H](c2ccccc2)OC(O)([C@H](Cc2ccccc2)NC(=O)OC(C)(C)C)CN1C (some centres undefined) was read as hcDAF-12 act -1, hgDAF12 agonist -1 and ssDAF-12 act -2.
`CCOc1ccc(C(=O)NCCc2ccccc2)cc1` gave APP 5'UTR act 123, NF-kB neuron act 3.6*, hcDAF-12 act 6.6*, hgDAF12 agonist 7, ssDAF-12 act 0, LXRb hcDAF ctr 1 and hcDAF12 ag 9.2*.
For COc1ccccc1/C=C/C(=O)N1CCC(c2ccccc2)C1 (centres undefined) the results were APP 5'UTR act 52, NF-kB neuron act 2.4, hcDAF-12 act 6.7*, hgDAF12 agonist 12*, ssDAF-12 act 1.0*, LXRb hcDAF ctr 0 and hcDAF12 ag 4.
Cc1ccc(NC(=O)c2cc3ccccc3cc2O)cc1 was read as hcDAF-12 act 10*, hgDAF12 agonist 10, ssDAF-12 act 1, LXRb hcDAF ctr 1 and hcDAF12 ag 9.2*.
Cn1c2ccc(Cl)cc2c2nc3ccccc3nc21 was read as NF-kB neuron act 1.4, hcDAF-12 act 8.8*, hgDAF12 agonist 12*, ssDAF-12 act 2.4*, LXRb hcDAF ctr 0 and hcDAF12 ag 8.5*.
For Cc1ccc(C)c2c(SC(C)C(=O)NCc3ccco3)nc(-c3ccccc3)nc12 (centres undefined) the results were APP 5'UTR act -6, NF-kB neuron act 1, hcDAF-12 act 2, hgDAF12 agonist -1 and ssDAF-12 act -1.
`Cc1ccc(C)c(NC(=O)c2ccc3ccccc3n2)c1` gave APP 5'UTR act 70, NF-kB neuron act 8.5*, hcDAF-12 act 17*, hgDAF12 agonist 11*, ssDAF-12 act 2.6*, LXRb hcDAF ctr 2 and hcDAF12 ag 22*.
COC(=O)[C@]12C[C@H](CC(=O)N3CCCC3)C(=O)N(CCc3ccc(OC)c(OC)c3)C1=C[C@H](C(C)C)O[C@@H]2C1CC1 was read as hcDAF-12 act -1, hgDAF12 agonist -3 and ssDAF-12 act -1.
Screening COC(=O)C1CN(C(=O)OC(C)(C)C)C2=C1C(=O)CC(C)(C(=O)OC(C)(C)C)C2 (centres undefined) returned hcDAF-12 act -2, hgDAF12 agonist -1 and ssDAF-12 act -1.
CCOC(=O)CC[C@@H]1CC[C@]2(CCCN(C(=O)c3ccno3)C2)O1 was read as hcDAF-12 act -1, hgDAF12 agonist 4 and ssDAF-12 act -1.
CCOC(=O)[C@@]12CN(C(=O)OC(C)(C)C)CC=C1N(Cc1ccc(OC)cc1)C(=O)[C@H]2CC(=O)NCc1ccccc1 was read as hcDAF-12 act 0, hgDAF12 agonist -3 and ssDAF-12 act -2.
For COc1cccc(NC(=S)NN=C2CCCCCC2)c1 the results were APP 5'UTR act 25, NF-kB neuron act 3.3*, hcDAF-12 act 1, hgDAF12 agonist 6 and ssDAF-12 act 0.
CCn1c(C)c(/C=N/Nc2nc3ccccc3s2)c2ccccc21 was read as APP 5'UTR act 48, NF-kB neuron act 1.3, hcDAF-12 act 12*, hgDAF12 agonist 11*, ssDAF-12 act 0, LXRb hcDAF ctr 0 and hcDAF12 ag 4.
Screening COc1ccc(Oc2c(Br)cnn(Cc3cccc4ccccc34)c2=O)cc1 returned hcDAF-12 act -2, hgDAF12 agonist -2 and ssDAF-12 act -1.
Cn1cccc1CNC(=O)Nc1ccc(Cl)c(Cl)c1 was read as NF-kB neuron act 1.1, hcDAF-12 act 4, hgDAF12 agonist 9 and ssDAF-12 act -1.
Screening c1nc(NCC2CCCOC2)c2cc(-c3ccc4c(c3)OCO4)ccc2n1 (centres undefined) returned hcDAF-12 act 3, hgDAF12 agonist 2 and ssDAF-12 act 0.
COc1ccc2c3c([nH]c2c1)C1CC2C(CC(O)C(OC)C2C(=O)O)CN1CC3 (centres undefined) was read as hcDAF-12 act 7.0*, hgDAF12 agonist 3, ssDAF-12 act -1, LXRb hcDAF ctr 0 and hcDAF12 ag -1.
COc1cccc(/C=C2\CC3(OC(=O)C(C)(C)C)CCCN2C3)c1 (centres undefined) was read as hcDAF-12 act -2, hgDAF12 agonist -1 and ssDAF-12 act -1.
Screening COC(=O)[C@]12C[C@H](CC(=O)N3CCC(c4ccccc4)CC3)C(=O)N(CCc3ccc(OC)c(OC)c3)C1=C[C@H](C1CCCC1)O[C@@H]2C returned hcDAF-12 act 1, hgDAF12 agonist 4 and ssDAF-12 act -2.
For CC(=O)N(O)c1ccc(C=Cc2ccccc2)cc1 the results were hcDAF-12 act 4, hgDAF12 agonist 6 and ssDAF-12 act -1.
`CCN(CC)C(=O)Oc1ccc2c(=O)c(-c3ccc(OC)cc3)coc2c1` gave APP 5'UTR act 74, NF-kB neuron act 1.8, hcDAF-12 act -2, hgDAF12 agonist 6 and ssDAF-12 act -2.
For COC(=O)c1ccc(Cn2ccc3ccc(-c4ccc5ccn(Cc6ccccc6)c5c4)cc32)cc1 the results were hcDAF-12 act 1, hgDAF12 agonist 0 and ssDAF-12 act -1.
For O=S(=O)(c1ccc(F)cc1)N1CCN(CCc2ccccc2)CC1 the results were hcDAF-12 act 6.8*, hgDAF12 agonist -3, ssDAF-12 act -1, LXRb hcDAF ctr 0 and hcDAF12 ag -1.
